Source: PubChem BioAssay AID2252 (Southern Research Specialized Biocontainment Screening …, 2010)
About 1,500 (65%) of roughly 2,300 compounds were called active. So high a share suggests a set chosen from earlier hits. Not all results are given here. Values without a mark were called inactive. No rule for the calls is given here.

experiment: PubChem AID 2252; conditions: THP-1 viability, CellTiter-Glo luminescence, 72 h; min viability: minimum viability across concentrations, stronger effect = lower value, concentration not given here; series mostly up to 50 µM; viability: at the top concentration;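 also: 100% = mean of untreated cell control wells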

Structure (SMILES)	viability
CC(=O)N1CSCC1C(=O)N1CCN(c2ccc(N3CCOCC3)nn2)CC1 (stereo not given)	88.5%
CCCCNC(=O)NS(=O)(=O)c1ccc(C(=O)OC)o1	95.1%
O=C(c1cccs1)N1CCC(N2CCN(c3ccccc3)CC2)CC1	86.8%
N#Cc1c(/N=C/c2cccs2)sc2c1CCCCC2	93.7%
Cc1ccc(NC(=O)CCNC(=O)c2ccccc2)cc1F	105%
Cc1c(/C=N/NC(=O)c2sc3ccccc3c2Cl)cnn1C	96%
Cc1cc(C)cc(N(C(=O)CNC(=O)c2cccs2)C(C(=O)NC2CCCC2)c2cccnc2)c1 (stereo not given)	106%
CC(C)OC(=O)Cn1c(=O)sc2ccccc21	95%
CC(=O)Nc1cccc(NS(=O)(=O)Cc2ccc(Cl)cc2)c1	87.5%
COc1ccc(C(=O)NNS(=O)(=O)c2ccccc2)cc1OC	94.7%
O=C(NCc1ccccc1)c1ccc(CNc2c(N3CCCC3)c(=O)c2=O)cc1	99.5%
C[C@H]1COc2c(N3CCN(C)CC3)c(F)cc3c(=O)c(C(=O)O)cn1c23	95.3%
CCCCc1cc(=O)oc2cc(C)cc(OCC(=O)NCC3CCC(C(=O)O)CC3)c12 (stereo not given)	93.5%
Cc1ccc(CNC(=O)CCC(=O)Nc2nnc(C)s2)cc1	93.7%
CCOc1cc(S(=O)(=O)N2CCN(CC)CC2)ccc1Cl	93.8%
O=C(NCc1ccc2c(c1)OCO2)c1ccc2c(c1)C(=O)N(Cc1cccnc1)C2=O	92.6%
CCOC(=O)C1CCN(C(=O)CCc2nc3ccccc3[nH]2)CC1	101%
NS(=O)(=O)c1ccc(CCNS(=O)(=O)c2cccc(C(=O)O)c2)cc1	108%
O=C(NC(=O)c1ccccc1)OCC1CCCN2CCCCC12 (stereo not given)	94.6%
N=c1ccccn1CC(O)COc1ccccc1 (stereo not given)	84.3%
COc1cc(/C=C2/C(=O)NN(c3ccc(C)c(Cl)c3)C2=O)cc([N+](=O)[O-])c1O	85.9%
O=C(O)c1ccc(S(=O)(=O)NC2CC2)cc1	89.6%
C#CCOCCOCCOCCNc1nc(N2CCN(C(=O)[C@H](Cc3ccc(O)cc3)n3cc([C@@H](N)C(C)CC)nn3)CC2)nc(N2CCN(C(=O)[C@H](Cc3cc4ccccc4[nH]3)n3cc([C@@H](N)Cc4ccc(O)cc4)nn3)CC2)n1 (stereo not given in full)	97.5%
NC1=NC(c2cccc(O)c2)n2c(nc3ccccc32)N1 (stereo not given)	93.1%
COc1ccc(CCC(=O)NCc2cn3ccccc3n2)cc1	101%
O=C(NC(O)C(=O)c1ccccc1)c1ccc(F)cc1 (stereo not given)	90.5%
Cc1ccc(N2CC(C(=O)OCc3ccccc3F)CC2=O)cc1 (stereo not given)	107%
CCn1cc(C(=O)O)c(=O)c2cc(F)c(N3CCN(C(=S)NC(=O)c4ccccc4C)CC3)cc21	94.3%

Structure (SMILES)	viability
COCCN1CC(=O)N2C(c3cccc(OC)c3)c3[nH]c4ccccc4c3C[C@H]2C1=O (stereo not given in full)	94.5% [at 25 µM]
O=C(NC1CCCC1)c1ccc(Br)s1	80.1%
Cc1cccc(NCN2C(=O)c3ccccc3C2=O)c1	102%
Cc1cnc(NC(=O)CN2C(=O)C3CC=CCC3C2=O)s1 (stereo not given)	94.9%
CC(C)c1ccc(C2C(C#N)=C(N)Oc3c2oc(CO)cc3=O)cc1 (stereo not given)	87.6%
NC(=O)c1ccc(N=C2C(=O)Nc3ccc([N+](=O)[O-])cc32)cc1	93%
CC(/C=C\c1cccnc1)=C/C(=O)O	84.6%
NCCCCCc1nnc(SCc2ccc(Cl)cc2Cl)o1	90.7%
COc1cc2c(cc1OC)CN(C(=O)CCCN1C(=O)c3ccccc3C1=O)CC2	88.9%
CCOC(=O)C1=C(C(C)=O)C(c2cccnc2)C(C#N)=C(N)O1 (stereo not given)	92.3%
O=C(CSc1nc2c(c(=O)n1-c1ccc(F)cc1)SCC2)NCc1ccco1	96.5%
CC(C)n1cnnc1SCC(=O)Nc1ccc(Br)cc1F	94.9%
Cc1nn(C)c(C)c1NC(=O)c1ccc(S(=O)(=O)N(C)C)cc1	113%
COc1ccc(C2C3=C(CC(C)(C)CC3=O)Nc3cc4c(cc32)OCO4)cc1 (stereo not given)	91.7%
O=c1ccnc(Sc2ncccc2[N+](=O)[O-])[nH]1	91.4%
CC[C@H]1OC(=O)[C@H](C)[C@@H](O[C@H]2C[C@@](C)(OC)[C@@H](O)[C@H](C)O2)[C@H](C)[C@@H](O[C@@H]2O[C@H](C)C[C@H](N(C)C)[C@H]2O)[C@](C)(O)C[C@@H](C)CN(C)[C@H](C)[C@@H](O)[C@]1(C)O	98.5%
COc1cc(NS(=O)(=O)c2ccc(NC(=S)Nc3ccccc3)cc2)nc(OC)n1	91.8%
O=C1CC(=O)CC(c2ccco2)C1	103%
CCn1c(CNC(=O)c2ccc(OC)cc2)nnc1SC	95.3%
CC(=O)c1ccc(OC(=O)c2cc3ccccc3oc2=O)cc1	96.3%
COc1ccc(NC(=O)c2ccc3nc[nH]c3c2)cc1	98.5% [at 25 µM]
COC(=O)c1cn(C(=O)c2ccco2)c2ccccc12	83.7%
CCN1CCN(Cc2ccc(NC(=O)c3ccc(C)c(NC(=O)C(=O)c4c[nH]c5ccccc45)c3)cc2C(F)(F)F)CC1	89.8%
Cn1nnnc1SCC(=O)Nc1ccccc1-c1ccccc1	86.6%
CCn1c(SCC(=O)Nc2oc(-c3ccccc3)c(-c3ccccc3)c2C#N)nnc1-c1ccco1	87.7%
Cc1ncc(CC(=O)n2cc(C(=O)c3cc(F)ccc3O)cn2)s1	92.9%
COc1ccc(C(CC(=O)O)NC(=O)C2CCCCC2)cc1 (stereo not given)	98.9%
